# Most compounds without a hit are left out; they make up all but 4.1% or so of the library.
# DAX1 inh-1 = DAX1 (NR0B1) inhibitors, primary screen, cell-based, HEK293, Gal4-DAX1, luciferase luminescence | HEK293 Gal4-DAX1 luciferase reporter | inhibition, % at 6.75 µM | actives 0.99% (n = 340,000);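 active = inhibition above the mean over all tested compounds plus 3 SD, cut at about 4.2% in these data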;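 also: 0% = DAX1-transfected cells with DMSO and 100% = empty-vector control cells with DMSO; inhibition shows as a rise in luminescence from relieved DAX1 repression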
# DAX1 inh-2 = DAX1 (NR0B1) inhibitors on StAR promoter, primary screen, cell-based, luminescence, SF-1 (NR5A1), full-length DAX-1. HEK293T StAR-luciferase reporter, SF-1/DAX-1 repression relief. inhibition, % at 6.8 µM. actives 1.1% (n = 370,000). AID 652010, 2013;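 active = inhibition above the mean over all tested compounds plus 3 SD, cut at about 3.6% in these data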;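 also: 0% = DAX-1 cells with DMSO and 100% = cells lacking DAX-1 with DMSO; higher inhibition means more luminescence from relief of DAX-1 repression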
# ssDAF12 agonist = S. stercoralis DAF-12 nuclear receptor activators, primary screen, cell-based, luminescence, HEK293, GRIP1 co-expression, lit1-tk-luc. actives 1% (n = 370,000). AID 652126, 2013. HEK293 ssDAF-12/GRIP1 lit1-tk-luc reporter; % of 3 µM dafachronic acid response. Nuclear hormone receptor DAF-12 (Strongyloides stercoralis). activation, % at 6.8 µM;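 active = activation above the mean over all tested compounds plus 3 SD, cut at about 0.9% in these data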;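 also: 0% = DMSO-only wells and 100% = 3 µM delta7-dafachronic acid wells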
# hgDAF12 agonist = H. glycines DAF-12 receptor agonists, primary screen, cell-based, luminescence, HEK293, GAL4 fusion, UAS-luciferase. activation, % at 6.8 µM. HEK293 GAL4-hgDAF12 UAS-luciferase reporter, agonist luminescence; normalized to butyrate control. actives 1.8% (n = 370,000). Nuclear hormone receptor DAF-12 (Heterodera glycines), GAL4 fusion;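 active = activation above a cutoff set at the mean of all screened compounds plus 3 SD, cut at about 10% in these data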;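 also: 0% = DMSO wells and 100% = sodium butyrate wells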
# hcDAF-12 act = H. contortus DAF-12 nuclear receptor activators, primary screen, cell-based, luminescence, HEK293, lit1-tk-luc reporter | HEK293 hcDAF-12 lit1-tk-luc reporter; 0% DMSO, 100% Δ7-dafachronic acid | activation, % at 6.8 µM | actives 1.4% (n = 370,000);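 active = activation above the mean of all tested compounds plus 3 SD, cut at about 5.5% in these data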;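 also: 100% = response to 3 µM Δ7-dafachronic acid high control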
# DAX1 inh confirm = DAX1 (NR0B1) inhibitors relieving SF-1 repression, confirmation, cell-based, luminescence, HEK293T, full-length DAX-1, SF-1 activated StAR promoter; HEK293T StAR-promoter luciferase reporter, SF-1/DAX-1 repression; actives 87% (n = 2,400); inhibition, % at 6.8 µM; shares compounds with DAX1 inh-2;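 active = inhibition above the average of every tested compound plus 3 SD, cut at about 3.8% in these data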;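 also: 0% = DAX-1 cells with DMSO and 100% = no DAX-1 control cells with DMSO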
# Target sequence (P51843 whole entry, looked up): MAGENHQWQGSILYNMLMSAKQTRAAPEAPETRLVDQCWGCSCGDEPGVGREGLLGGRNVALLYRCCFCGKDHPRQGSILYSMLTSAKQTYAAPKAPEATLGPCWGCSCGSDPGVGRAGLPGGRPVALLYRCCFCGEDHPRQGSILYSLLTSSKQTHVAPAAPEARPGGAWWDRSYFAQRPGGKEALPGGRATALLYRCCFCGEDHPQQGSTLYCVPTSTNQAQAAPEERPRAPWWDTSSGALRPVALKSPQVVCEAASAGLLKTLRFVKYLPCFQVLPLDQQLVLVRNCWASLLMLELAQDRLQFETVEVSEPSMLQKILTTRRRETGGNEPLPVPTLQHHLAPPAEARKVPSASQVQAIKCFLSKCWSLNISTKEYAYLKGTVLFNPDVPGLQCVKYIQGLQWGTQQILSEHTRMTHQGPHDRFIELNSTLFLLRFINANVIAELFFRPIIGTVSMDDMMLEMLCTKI
# SF1 AF2mut Luc = StAR reporter signal changes without DAX1, counter-screen for DAX1 inhibitor project, cell-based, luminescence, AF-2 mutant SF-1, transactivation. AID 652136, 2013. inhibition, % at 6.8 µM. shares compounds with DAX1 inh-2. HEK293 StAR-luciferase, SF-1 AF2 mutant. actives 78% (n = 2,400);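 active = inhibition above the mean of all tested compounds plus 3 SD, cut at about 3% in these data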;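 also: 0% = DAX-1 transfected cells with DMSO and 100% = cells without DAX-1 with DMSO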
# Starred values were filed as active, the others as inactive; x = not tested or not shown.
SMILES,DAX1 inh-1,DAX1 inh-2,ssDAF12 agonist,hgDAF12 agonist,hcDAF-12 act,DAX1 inh confirm,SF1 AF2mut Luc
Cc1ccc2nc(-c3ccc(Cl)cc3)c(Cc3ccccn3)n2c1,x,6.7*,-1.1,11.3*,4.8,14.1*,4.5*
CCOC(=O)CC[C@@]1(C(=O)OCC)C[C@@H](CC(=O)N2CCOCC2)C(=O)N2CCCC=C21,x,0.1,-0.6,-2.0,-0.4,x,x
C[C@H]1[C@@H](Cc2cc(Cl)cc(Cl)c2)N(c2ccccc2)c2ccccc2CN1Cc1ccccc1,x,5.0*,-0.7,4.1,-0.2,-2.0,-1.1
CCN(CC)CCCn1c2c(c(SCC(=O)Nc3ccc(F)c(F)c3)nc1=O)CCC2,-0.7,4.7*,-0.9,-0.5,0.7,2.5,2.0
CS(=O)(=O)N1CCCCC1c1cc(C(=O)Nc2ccccc2)no1 (stereo not drawn),x,6.7*,-0.5,11.2*,2.4,7.9*,7.0*
O=C(COC(=O)COc1ccccc1[N+](=O)[O-])Nc1ccc2c(c1)OCO2,-0.8,-0.2,-0.6,-2.2,1.0,x,x
Cc1ccc(C)c(OCc2cc(C(=O)N3CCN(C(=O)c4ccco4)CC3)no2)c1,0.8,6.4*,-0.3,8.2,4.2,6.2*,4.1*
CCOC(=O)c1ccc2nc(NC(=O)C(C)C)sc2c1,2.5,4.6*,-0.4,12.6*,0.9,3.6,2.5
Cc1ccc(NC(=O)OCc2cc(-c3ccccc3)on2)cc1,2.8,0.3,-1.3,1.2,0.4,x,x
COc1cc2c(c(OC)c1OC)-c1ccc(OC)c(=O)cc1C(NC(=O)c1ccccc1)CC2 (stereo not drawn),1.0,4.7*,-0.7,-5.1,0.6,15.6*,-6.2
COc1ccccc1C(=O)NCCC(=O)NC1CCC(C)CC1 (stereo not drawn),1.1,8.7*,0.5,7.8,3.6,10.3*,4.6*
Cc1ccc(C)c(OCc2cc(C(=O)N3CCN(c4ccccc4)CC3)no2)c1,0.7,6.3*,0.5,9.4,3.9,5.3*,4.8*
CCN(CC)CCCn1c2c(c(SCC(=O)Nc3cccc(C)c3C)nc1=O)CCC2,1.5,7.2*,-0.9,2.0,1.7,7.7*,6.3*
O=C(NN=C1CCCC1)c1[nH]c2ccc(Cl)cc2c1-c1ccccc1,x,0.1,-1.0,0.2,1.0,x,x
COc1ccc2sc(NC(=O)c3ccco3)nc2c1,-2.1,6.2*,-0.3,10.3,4.3,10.1*,2.6
CCCCNc1ccc2c(c1)C1CC2CCN1C(=O)OCc1ccccc1 (stereo not drawn),2.0,7.0*,-0.2,2.9,4.3,8.3*,1.9
CCNc1nc(NCC)n2c(SCC(=O)Nc3ccccc3F)nnc2n1,1.2,4.5*,-1.1,-4.0,-1.8,1.2,0.9
Cc1ccc2nc(NC(=O)COC(=O)c3cccnc3)sc2c1,1.4,5.6*,-0.7,12.0*,3.9,4.0*,2.8
Cc1ccc(NC(=O)COc2ccc3c(c2)OCO3)c(Cl)c1,1.1,5.0*,-0.8,13.2*,2.9,9.2*,4.3*
COC(=O)N1C[C@H](Oc2cccc3ccccc23)[C@H]2C[C@@H]1c1ccccc1O2,x,-1.1,-1.2,-2.2,-3.6,x,x
S=C(NCCc1ccc(Cl)cc1)NC1CCCCC1,3.7,5.0*,0.6,4.9,4.4,1.8,3.0*
Cc1ccccc1C(=O)N(C)[C@H]1C[C@H]2c3[nH]c4c(-c5ccc6c(c5)OCO6)cccc4c3CCN2C[C@H]1[C@H](C)O,x,-0.3,-0.8,0.0,-2.8,x,x
CCN(c1ccccc1C)S(=O)(=O)c1nnc(NC(=O)c2ccco2)s1,0.5,4.8*,-0.8,-0.7,-1.6,0.3,0.0
Cc1ccc2nc(-c3ccccc3)c(Cc3ccccc3C(F)(F)F)n2c1,x,4.7*,-0.1,8.7,3.8,3.8*,3.8*
O=C(Nc1cccc([N+](=O)[O-])c1)c1cc2ccccc2cc1O,-7.1,-3.1,-1.6,-6.0,-1.9,x,x
SMILES,DAX1 inh-1,DAX1 inh-2,ssDAF12 agonist,hgDAF12 agonist,hcDAF-12 act,DAX1 inh confirm,SF1 AF2mut Luc
COc1cc(C)ccc1OCC(=O)Nc1ccc2c(c1)OCO2,0.7,6.2*,-0.2,9.1,2.2,7.7*,6.3*
COc1ccc(Br)cc1C1Nc2cccc3cccc(c23)N1,0.8,-0.1,-1.1,0.9,0.2,x,x
Cc1ccc2c(c1)N(CCCC(=O)N(C)Cc1ccc(F)cc1)C(=O)CO2,x,-0.8,-1.5,0.2,-2.7,x,x
O=C(COc1ccc(F)cc1Cl)Nc1nnc(-c2ccc(F)c(F)c2)o1,x,x,-1.3,7.3,1.9,x,x
O=C(O)c1ccc(N/N=C/c2cc3c(cc2[N+](=O)[O-])OCO3)cc1,-1.0,-1.3,-1.3,-0.1,-2.7,x,x
Cc1ccc(C)c(N2CCN(C(=O)CCc3nc(-c4cccc(Cl)c4)no3)CC2)c1,1.8,5.1*,0.7,10.0,4.1,5.8*,3.6*
CCN(CC)c1cc(-c2ccccc2)ncn1,0.0,-0.3,-1.1,-1.4,-0.9,x,x
CCOC(=O)c1sc(=NC(=O)c2ccc(OC(C)C)cc2)n(C)c1C,0.4,1.5,-1.7,0.7,1.4,x,x
C=CCN1[C@@H](C)COc2cccc(N3CCCC3)c2S1(=O)=O,x,-0.4,-1.1,3.1,-2.5,x,x
C/C(=N\NC(=O)c1cccc(C)c1O)c1ccc(NC(=O)Cc2ccccc2)cc1,1.5,6.0*,0.2,9.6,6.5*,4.8*,3.8*
Cc1cc(C)nc(SCCC(=O)Nc2ccccc2Cl)n1,0.8,2.4,-1.5,2.0,-2.5,x,x
COCCCNC(=O)C[C@H]1C[C@@]2(C(=O)OC)C(=C[C@H](C3CCCC3)O[C@@H]2C)N(CCc2ccc(OC)c(OC)c2)C1=O,x,-0.6,-1.1,1.8,-2.3,x,x
Cc1ccc(-c2nc3ccc(C)cn3c2Cc2ccccc2C(F)(F)F)cc1,x,5.7*,-0.5,12.4*,2.7,5.0*,4.1*
CCCc1cc(=O)[nH]c(SC/C=C/c2ccccc2)n1,x,0.3,-1.4,1.5,1.2,x,x
COc1ccccc1C(=O)N/N=C(\C)c1ccc(NC(=O)Cc2ccccc2)cc1,1.0,1.6,-0.2,7.3,5.2,x,x

# Screening data as filed in PubChem.
